Assay outcomes deposited in PubChem BioAssay by Sanford-Burnham Center for Chemical Genomics.
SENP8 block-1: human SENP8 protease inhibitors, primary screen, biochemical, fluorescence, Nedd8 protein substrate, uHTS; Sentrin-specific protease 8 (Homo sapiens), Q96LD8; recombinant SENP8; inhibition, % at 20 µM; actives 0.64% (n = 360,000); AID 602440, 2012; in the data active = inhibition mostly above about 40%, no sharp cut-off; inactive = mostly below about 27%
SENP8 block-2: SENP8 protease inhibitors, primary screen, biochemical, luminescence; purified SENP8, Z-RLRGG-aminoluciferin cleavage; actives 1.2% (n = 330,000); inhibition, % at 10 µM; Sentrin-specific protease 8 (Homo sapiens), Q96LD8; AID 2540, 2010; in the data active = inhibition above about 50%
C8 TRAIL sens: viability loss with TRAIL in NB7+C8 cells, primary screen, TRAIL sensitizer project, cell-based, ATPlite luminescence | inhibition (viability loss, TRAIL sensitization), % at 10 µM | actives 1% (n = 360,000) | AID 624354, 2012;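 active = compounds causing at least 50% loss of cell viability in the single-dose screen, relative to plate controls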
PPC-1+TRAIL kill: compounds killing PPC-1 cancer cells with TRAIL present, primary screen, TRAIL potentiator project, ATPLite luminescence, uHTS. cell killing (% activity), % at 4 µM or 5 µM. actives 0.41% (n = 220,000). PPC-1 cells + TRAIL, ATPLite viability luminescence;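 active = cell killing above 50% in the first pass at 4 µM, then a duplicate retest at 5 µM averaging 50% or more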;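 also: plate controls were cells with TRAIL plus DMSO for no effect and medium-only wells lacking cells for full effect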
SENP6 inh: SENP6 protease inhibitors, primary screen, biochemical, luminescence, uHTS | Sentrin-specific protease 6 (Homo sapiens), Q9GZR1 | Recombinant SENP6 catalytic domain, aminoluciferin luminescence | inhibition, % at 10 µM | actives 1.8% (n = 330,000) | AID 2599, 2010;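 active = inhibition above about 50% at the single tested dose, limit read from the data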;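 also: plate controls were DMSO wells with enzyme for no effect and DMSO wells lacking enzyme for full effect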
Target sequence (Q9GZR1 628-1112 limits assumed): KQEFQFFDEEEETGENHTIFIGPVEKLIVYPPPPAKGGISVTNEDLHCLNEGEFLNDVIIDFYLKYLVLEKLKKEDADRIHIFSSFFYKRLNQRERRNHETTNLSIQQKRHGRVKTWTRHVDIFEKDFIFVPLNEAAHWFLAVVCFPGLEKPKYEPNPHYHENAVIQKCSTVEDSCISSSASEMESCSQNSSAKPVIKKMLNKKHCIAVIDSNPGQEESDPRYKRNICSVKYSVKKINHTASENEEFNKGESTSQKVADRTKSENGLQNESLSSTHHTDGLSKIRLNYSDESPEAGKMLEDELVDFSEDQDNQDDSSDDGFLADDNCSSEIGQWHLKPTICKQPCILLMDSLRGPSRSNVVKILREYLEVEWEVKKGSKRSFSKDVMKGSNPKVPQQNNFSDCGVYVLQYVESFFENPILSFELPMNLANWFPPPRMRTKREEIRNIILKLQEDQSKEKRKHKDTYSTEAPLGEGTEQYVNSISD
SENP7 inh: SENP7 protease inhibitors, primary screen, biochemical, luminescence, uHTS | recombinant SENP7, Z-RLRGG-aminoluciferin luminescence, 40 min | actives 1.5% (n = 330,000) | AID 434973, 2010 | inhibition, % at 5 µM | Sentrin-specific protease 7 (Homo sapiens), Q9BQF6;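 active = inhibition above about 50% at the single test dose, limit read from the data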;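 also: plate controls were DMSO with enzyme for no effect and no enzyme buffer wells for full effect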
* marks the source's active call; other numbers are inactive results; i = inactive; x = not tested or not shown; ! = not active in a repeat. Most compounds without a hit are left out; they make up all but 3% or so of the library.

SMILES | SENP8 block-1 | SENP8 block-2 | C8 TRAIL sens | PPC-1+TRAIL kill | SENP6 inh | SENP7 inh
Cc1cc(/C=N/NC(=O)c2cccc([N+](=O)[O-])c2)c(C)n1-c1ccc(Cl)cc1Cl | 52* | -2 | 6 | 26 | 0 | 4
O=C(Nc1ccc2c(c1)Cc1ccccc1-2)c1cc2ccccc2o1 | -307 | 3 | -3 | x | -5 | 6
O=C(c1cc2nc(-c3ccccc3)cc(C(F)(F)F)n2n1)N1CCCC1 | -210 | x | 15 | x | x | x
CCC(C)c1ccccc1O (centres undefined) | -3 | 0 | -6 | x | 2 | 9
Cc1c(CCCl)c(Cl)n2c(nc3ccccc32)c1C#N | -348 | x | 88* | x | x | x
COc1ccc(C(=O)Nc2ccccc2C(=O)N2CCCCCC2)cc1 | 1 | -13 | 19 | x | -6 | -6
CC(=O)Nc1ccc(NC(=O)CSc2nnnn2-c2ccc(F)cc2)cc1 | 17 | 1 | -16 | x | 4 | -10
Cc1[nH]n(-c2ccccc2)c(=O)c1/C=N/c1ccccn1 | 41* | 1 | 11 | 6 | -10 | 1
COc1ccccc1OCCNC(=O)CNC(=O)c1ccc2c(c1)OCO2 | -4 | 9 | 8 | x | 0 | 0
O=C(/C=C/c1ccc(F)cc1)NC(=S)Nc1ccccc1C(=O)NC1CCCCC1 | 5 | -2 | 59* | 18 | -1 | -3
O=C(N/N=C/c1ccc([N+](=O)[O-])s1)c1ccccc1 | 34 | 21 | 34 | 27 | 50* | 15
O=C(NNc1nc2ccccc2nc1C(F)(F)F)c1ccccc1 | 7 | -5 | 5 | -12 | -7 | -8
Cc1noc(C)c1CSCC(=O)OCC(=O)Nc1ccc(OC(F)(F)F)cc1 | 22 | x | -3 | x | x | x
CC(C)(C)c1ccc(/C=C/C(=O)NC2=NCCS2)cc1 | 18 | -14 | 52* | 34 | -6 | -2
CC1(C)CC(Cc2ccc(Cl)nc2)N(C(=O)OC(C)(C)C)C1 (centres undefined) | 12 | x | -2 | x | x | x
CNc1cc(C(=O)Nc2cccc(OCc3ccccc3)c2)ncn1 | 12 | x | 22 | x | x | x
COc1ccc(OC)c(NC(=O)CSc2nnc(CNc3ccc(F)cc3)o2)c1 | 1 | 1 | -17 | 9 | -4 | 2
COc1ccc(S(=O)(=O)N2CCCCC2)cc1NC(=O)c1cnc(C)cn1 | 8 | 1 | 3 | x | 11 | -5
O=C(/C=C\Nc1ccc2c(c1)OCO2)c1ccc(Cl)s1 | 19 | 18 | 73* | 37 | 13 | 71*
Cc1ccc(NC(=S)NCc2ccccc2)cc1S(=O)(=O)N1CCCCC1 | 5 | 1 | 5 | 24 | -4 | 7
O=Cc1nccc2ccccc12 | -9 | x | 10 | x | x | x
COc1ccc(-c2nnc(NC(=O)c3ccco3)s2)cc1 | -322 | -14 | 60* | x | -15 | -6
O=C1CC2(CCCC2)C(=O)N1c1ccc(S(=O)(=O)NCC2CC2)cc1Cl | -6 | 9 | -11 | 1 | -2 | 2
CCOc1ccc(OCC(=O)Nc2cccc(S(=O)(=O)NC3=NCCC3)c2)cc1 | 4 | x | 63* | x | x | x
Cc1cc(C)n2nc(SCCCC(=O)c3ccc(F)cc3)nc2n1 | 17 | 5 | -2 | 4 | -11 | 6
SMILES | SENP8 block-1 | SENP8 block-2 | C8 TRAIL sens | PPC-1+TRAIL kill | SENP6 inh | SENP7 inh
COc1ccccc1NC(=O)c1nc(S(=O)(=O)Cc2ccccc2)ncc1Cl | 23 | 7 | 94* | x | -3 | 6
O=C(NC1=NCCS1)c1cc(-c2ccc(F)cc2)nc2ccccc12 | -30 | 9 | 10 | 14 | 3 | 0
COc1ccc(OC)c2c1C(=O)c1ccccc1C2=O | x | 7 | x | -3 | 14 | 11
COC(=O)c1cnc(SCc2ccc(Cl)cc2)n1C | 5 | -12 | -8 | 3 | 0 | -9
CSc1nc(SCc2ccccc2)[nH]c(=O)n1 | 14 | x | -8 | x | x | x
Cc1ccc(S(=O)(=O)N(CC(=O)Nc2cccc(C(F)(F)F)c2)C(=O)N2CCN(C)CC2)cc1 | 4 | 5 | -5 | x | -10 | 4
COc1ccc(C(C(=O)NC2CCCCC2)N(C(=O)CCl)c2cccc(Cl)c2)cc1 (centres undefined) | 8 | x | 96* | 59* | x | x
CCC(=O)Oc1ccc2c(c1)O/C(=C\c1ccco1)C2=O | -225 | -5 | 4 | 4 | -3 | -7
CC1CCc2nc(NC(=O)C3CC3)sc2C1 (centres undefined) | 15 | -15 | 3 | 22 | -18 | -17
O=C(CN1CCN(S(=O)(=O)c2cccc(Cl)c2)CC1)NCC1(N2CCOCC2)CCCCC1 | 10 | -2 | 16 | x | 0 | 8
COc1ccccc1N(C(=O)CCl)c1cn(C(C)=O)c2ccccc12 | 24 | 2 | 92* | 23 | -8 | -7
COc1ccc(C[C@H](N)C(=O)N[C@H]2[C@@H](O)[C@H](n3cnc4c(N(C)C)ncnc43)O[C@@H]2CO)cc1 | 5 | 4 | 92* | x | -3 | 1
C[C@@H]1CN([C@H](C)CO)C(=O)CCCn2cc(nn2)CO[C@H]1CN(C)C(=O)Nc1cccc(C(F)(F)F)c1 | 5 | x | 6 | x | x | x
O=C(N/N=C/c1ccc(O)c(O)c1O)/C(=C/c1ccc([N+](=O)[O-])cc1)NC(=O)c1ccccc1 | 72* | 0 | 5 | 28 | 18 | 2
c1csc(-c2ccc3ccccc3n2)c1 | -382 | 57* | 5 | 15 | 76* | 80*
COc1ccc(-c2sc3ccccc3c2-c2ccc(OCCN(C)C)cc2)cc1 | -439 | -26 | 79* | x | -5 | -11
CCC1(c2ccccc2)NC(=O)N(CC(=O)Nc2cc(S(=O)(=O)N3CCCCC3)ccc2OC(C)C)C1=O (centres undefined) | 5 | -7 | -11 | x | -14 | 0
O=C(Nc1ccncc1)c1ccc(-c2ccccc2)cc1 | 12 | -5 | 51* | 4 | -4 | 23
Cc1cc(C)c2c(N)c3ccccc3nc2n1 | -280 | 2 | 12 | 48 | 8 | 0
